Assay results as given in the supplement of paper PMC13380429.

test system: Vero E6 infected with SARS-CoV-2; assay: morphology score (similarity to uninfected cells); higher = more like uninfected cells; settings: 24 h

**Q.** Which morphology score does the source give for `Cc1ccc(S(=O)(=O)OCC(=O)Nc2ccc(C(=O)O)c(O)c2)cc1` [STAT3-inhibitor-VI] (10 µM) here?
**A.** 0.0369

**Q.** Which morphology score does the source give for `O=C1c2c(O)cc(O)cc2O[C@H](c2ccc(O)c(O)c2)[C@H]1O` [taxifolin] (10 µM) here?
**A.** 0.187

**Q.** Which morphology score does the source give for `c1cc(-c2cnn3cc(-c4ccc(OCCN5CCCCC5)cc4)cnc23)ccn1` [dorsomorphin] (0.833333 µM) here?
**A.** 0.321

**Q.** Which morphology score does the source give for `Oc1ccc(CC2NCCc3cc(O)c(O)cc32)cc1` (stereo unspecified) [higenamine] (0.833333 µM) here?
**A.** 0.0764

**Q.** `C#C[C@]1(O)CC[C@H]2[C@@H]3CCC4=CC(=NO)CC[C@@H]4[C@H]3CC[C@@]21CC` (mixture of isomers) [norelgestromin] (10 µM) was tested. Which morphology score did it give?
**A.** -0.0918

**Q.** `CNC1CC(N)C(O)C(OC2OC(CO)C(O)C3OC4(OC(C(N)CO)C(O)C(O)C4O)OC23)C1O` (stereo unspecified) [Hygromycin B] (10 µM) was tested. Which morphology score did it give?
**A.** 0.0213

**Q.** How did the morphology score turn out when `CC(=O)N(CC(O)CO)c1c(I)c(C(=O)NCCO)c(I)c(C(=O)NCC(O)CO)c1I` (stereo unspecified) [ioxilan] (10 µM) was run?
**A.** 0.00249

**Q.** For `Cc1cc(-c2ccc(/N=N/c3ccc4c(S(=O)(=O)O)cc(S(=O)(=O)O)c(N)c4c3O)c(C)c2)ccc1/N=N/c1ccc2c(S(=O)(=O)O)cc(S(=O)(=O)O)c(N)c2c1O` [evans-blue] (0.833333 µM), which morphology score is on record?
**A.** -0.0473

**Q.** Which morphology score does the source give for `CC(C)CCN1c2nc(Nc3cc(F)c(O)c(F)c3)ncc2N(C)C(=O)[C@@H]1C` (0.833333 µM) here?
**A.** 0.164

**Q.** `CCn1cc(C(=O)O)c(=O)c2cnc(N3CCCC3)nc21` [piromidic-acid] (10 µM) was tested. Which morphology score did it give?
**A.** 0.0342

**Q.** How did the morphology score turn out when `CC(C)NCCN(C(C)C)S(=O)(=O)c1ccc(Cl)cc1Cl` (10 µM) was run?
**A.** -0.0999

**Q.** With `Cn1cnc2c(NCc3ccccc3)nc(NCCO)nc21` [olomoucine] (10 µM) as the molecule, how does the morphology score read?
**A.** 0.0162

**Q.** How did the morphology score turn out when `c1ccc(N2CCN(CCCOc3ccc4c(c3)OCO4)CC2)cc1` (10 µM) was run?
**A.** 0.0822

**Q.** `CC(=O)Nc1ccc(OC[C@](C)(O)C(=O)Nc2ccc([N+](=O)[O-])c(C(F)(F)F)c2)cc1` [andarine] (10 µM) was tested. Which morphology score did it give?
**A.** -0.0126

**Q.** How did the morphology score turn out when `O=C(Nc1ccc(C(O)(C(F)(F)F)C(F)(F)F)cc1)c1ccc(C(F)(F)F)cc1` (10 µM) was run?
**A.** 0.265

**Q.** How did the morphology score turn out when `CCCCCCCCCCCCCCCC(=O)O[C@@H]1[C@@H](O)[C@@H](O)[C@@H]([C@H](NC(=O)[C@@H]2C[C@@H](CCC)CN2C)[C@H](C)Cl)O[C@@H]1SC` [clindamycin-palmitate] (10 µM) was run?
**A.** 0.0793

**Q.** For `C=C1/C(=C\C=C2/CCC[C@]3(C)[C@@H]([C@H](C)/C=C/[C@H](C)C(C)(C)O)CC[C@@H]23)C[C@@H](O)C[C@@H]1O` [ercalcitriol] (10 µM), which morphology score is on record?
**A.** 0.0324

**Q.** Which morphology score does the source give for `COC(=O)C1=C(C)NC(C)=C(C(=O)OC(C)C)[C@@H]1c1cccc2nonc12` [isradipine] (10 µM) here?
**A.** -0.0665

**Q.** `CC/C(=C(/CC)c1ccc(O)cc1)c1ccc(O)cc1` [diethylstilbestrol] (10 µM) was tested. Which morphology score did it give?
**A.** -0.0992

**Q.** How did the morphology score turn out when `CC(C)CNc1nc(-c2cccc3ncccc23)cn2c(-c3ccc(C(=O)NC4CC4)cc3)cnc12` (10 µM) was run?
**A.** -0.233

**Q.** `CC(C)c1ccc(C(=O)N=C(N)N)cc1S(C)(=O)=O` [cariporide] (10 µM) was tested. Which morphology score did it give?
**A.** 0.169

**Q.** How did the morphology score turn out when `Nc1nc(OCc2ccccc2)c2nc[nH]c2n1` [O6-benzylguanine] (10 µM) was run?
**A.** 0.112

**Q.** For `CN(C(=O)CN1C(=O)COc2cc(Cl)c(Cl)cc21)[C@@H](CN1CCCC1)c1ccc(-c2cccc(C(N)=O)c2)cc1` (0.833333 µM), which morphology score is on record?
**A.** 0.0807

**Q.** `COP(=O)(OC)OC(c1ccc(Cl)cc1)P(=O)(OC)OC` (stereo unspecified) [mifobate] (10 µM) was tested. Which morphology score did it give?
**A.** -0.0183

**Q.** Which morphology score does the source give for `CN1CCN(C(=O)C2C(C(=O)O)[C@H]3CC[C@@H]2O3)CC1` (stereo partly specified) (10 µM) here?
**A.** 0.0648

**Q.** With `COc1cc(C)[nH]c(=O)c1CNC(=O)c1c(C)n([C@H](C)C2CCOCC2)c2ccccc12` (10 µM) as the molecule, how does the morphology score read?
**A.** 0.0908

**Q.** How did the morphology score turn out when `FC(F)OC(F)(F)C(F)Cl` (stereo unspecified) [enflurane] (10 µM) was run?
**A.** 0.188

**Q.** How did the morphology score turn out when `N[C@@H](CSC(c1ccccc1)(c1ccccc1)c1ccccc1)C(=O)O` [S-trityl-L-cysteine] (0.833333 µM) was run?
**A.** 0.107

**Q.** Which morphology score does the source give for `C=CCCCCCCCCC(=O)[O][Zn][O]C(=O)CCCCCCCCC=C` [zinc-undecylenate] (10 µM) here?
**A.** 0.0826

**Q.** How did the morphology score turn out when `CCCCCCCCCCCCCCSCC(=O)O` [tetradecylthioacetic-acid] (10 µM) was run?
**A.** -0.0649

**Q.** For `CCOC(=O)Nc1cc2c(c(N)n1)N=C(c1ccccc1)[C@H](C)N2` [mivobulin] (10 µM), which morphology score is on record?
**A.** -0.0939
